Sampled rows, rich in hits. Any-hit rate of the full collection: about 9.4%.
ALDH1A1 inh = blocks purified human ALDH1A1 activity; Potency, µM (doses to about 75.3 µM), inactives show at the highest dose activity, negative = inhibition, most hits filed as inhibitors; Purified ALDH1A1, NADH fluorescence, propionaldehyde substrate; hit rate 7.3% among 220,000; AID 1030; active = well fitted inhibition curve with a large enough effect, not every such curve was filed as active; inconclusive = small, poorly fitted or top-dose-only effect, or another doubt; inactive = no such curve, though single readings can be large or run the other way;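 note: potency is the fitted concentration of half-maximal effect; plate controls were no enzyme wells and a reference inhibitor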
IMPase inh = IMPase inhibition in cells. P97697. CHO-M1 cells, IP1 accumulation, HTRF TR-FRET ratio. inhibition (IP1 accumulation), % at 46.1 µM. 120,000 tested, under 10 active. AID 901; active = well fitted curve in the direction sought with a large enough effect in the signal ratio, not every such curve was filed as active; inconclusive = small, poorly fitted or top-dose-only effect, or a change in a side signal; inactive = no such curve, though single readings can be large or run the other way; the % refers to the signal ratio;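 note: cells stimulated with carbachol in lithium chloride buffer; plate controls were DMSO basal wells for no effect and reference inhibitor wells for full effect; higher means more IMPase inhibition seen as more IP1 and lower FRET ratio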
Target sequence (P97697 whole entry, looked up): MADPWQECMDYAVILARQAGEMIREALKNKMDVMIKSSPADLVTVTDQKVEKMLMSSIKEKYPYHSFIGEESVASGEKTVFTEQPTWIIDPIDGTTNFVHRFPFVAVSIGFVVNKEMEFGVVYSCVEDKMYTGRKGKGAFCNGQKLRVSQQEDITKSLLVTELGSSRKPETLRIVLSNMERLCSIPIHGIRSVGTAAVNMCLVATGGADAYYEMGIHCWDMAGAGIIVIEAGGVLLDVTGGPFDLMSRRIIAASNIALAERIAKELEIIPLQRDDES
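CHO-M1, 2000 cells/well, cultured 16–30 h; cpd up to 46 uM; carbachol (50 uM solution, stimulation buffer w/ 50 mM LiCl, pH 7.4), 30 min 37C; IP-One TR-FRET, 10 min RT; Ex 320/Em 665, 620; Hill-fit AC50.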
HPGD inh = HPGD (human) dehydrogenase inhibition | purified HPGD, NADH fluorescence kinetic, PGE2 substrate | Potency, µM, without a hit: at the highest dose activity change, negative = inhibition, most hits filed as inhibitors | hit rate 4.3% among 150,000 | AID 894; active = well fitted inhibition curve with a large enough effect, not every such curve was filed as active; inconclusive = small, poorly fitted or top-dose-only effect, or another doubt; inactive = no such curve, though single readings can be large or run the other way; note: potency is the fitted concentration of half-maximal effect; % is set by controls: 0 for no effect and ±100 for the full control effect
Target sequence (P15428 whole entry, looked up): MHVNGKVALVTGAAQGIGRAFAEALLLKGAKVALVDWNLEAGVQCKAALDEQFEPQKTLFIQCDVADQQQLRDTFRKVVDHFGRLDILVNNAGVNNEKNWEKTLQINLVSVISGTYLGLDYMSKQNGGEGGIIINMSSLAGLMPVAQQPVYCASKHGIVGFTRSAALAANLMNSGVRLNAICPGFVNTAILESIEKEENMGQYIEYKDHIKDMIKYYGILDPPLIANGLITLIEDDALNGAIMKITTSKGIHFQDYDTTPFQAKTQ
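NADH formation kinetics: reaction with 30 uM PGE2 and 1 mM NAD+ (final), 20 nM enzyme, Tris-HCl pH 8 with Tween 20, after 15 min compound preincubation at room temperature. Fluorescence change, last versus first of five reads.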
HTT cytoprotect = protects HTT-Q103 PC12 cells, measured by ATP | PC12 HTT-Q103 induced, cytoprotection, ATP luminescence, 40 h | Potency, µM (highest dose often 56.4 µM), inactives show cytoprotection (ATP increase), usual class: activators | hit rate 0.14% among 230,000; note: potency is the fitted concentration of half-maximal effect; % of control where 0% means no effect; nearly all actives have a fitted effect of over 45% in size
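PC12 cells stably carrying ecdysone-inducible Htt exon 1 (Q103)–GFP were induced with 100 nM tebufenozide (final) alongside library compounds in a dose series. Cytoprotection was scored as retained ATP by ATPlite luminescence.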
IMPase Li cell = membrane-permeable IMPase blocker, potentiated with lithium | CHO-M1 cells, IP1 TR-FRET (IP-One), carbachol + lithium | Potency, µM (titrated, usually from 59.4 µM), for inactives: top-dose activity, negative = IMPase inhibition, hits mostly inhibitors | hit rate 0.35% among 210,000;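 note: IP1 builds up when IMPase is blocked and the TR-FRET signal falls; potency is the fitted concentration of half-maximal effect; plate controls were basal vehicle for no effect and high inhibitor control for full effect; nearly all actives have a fitted effect of over 50% in size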
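Concentration–response in CHO-M1 cells, lithium-potentiated; 30 min at 37C. IP1 detected by competitive TR-FRET after 10 min lysis at RT. Hill-fitted AC50.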
HttQ103 aggreg = reduces HttQ103-GFP aggregates in PC12 cells; PC12 HttQ103-GFP aggregates, Acumen cytometry, 40 h; hit rate 1.1% among 220,000; AID 1688; Potency, µM (series often up to 46.1 µM), inactives show top-dose activity change, negative = inhibition, hits mostly inhibitors; note: potency is the fitted concentration of half-maximal effect; % is set by controls: 0 for no effect and ±100 for the full control effect; nearly all actives have a fitted effect of over 60% in size
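Multiplexed with ATP-based cell death, this channel scores GFP aggregates in PC12 cells expressing inducible HTTex1-Q103-GFP. Induction used 100 nM tebufenozide; compounds were tested in concentration series.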
The depositor's hits bear a star; u = inconclusive; x = not tested or not shown; [ ] = another dose, or the depositor's remark. Unless noted, calls come from the whole dose curve; as a rule, active = well fitted curve in the direction sought with a large enough effect; inconclusive = small, poorly fitted or top-dose-only effect, or another doubt; inactive = no such curve, though single readings can be large; an effect the other way counts as inactive or inconclusive.

SMILES | ALDH1A1 inh | IMPase inh | HPGD inh | HTT cytoprotect | IMPase Li cell | HttQ103 aggreg
Cc1ccccc1OCc1nnc(SCC(=O)Nc2ccc3nc(SCC(=O)NC(C)(C)C)sc3c2)n1C | u | -8 | -17% | -14% | 16%[38.3 µM] | -11%
CCNC(=S)Nc1cc(-c2ccc(Cl)cc2)[nH]n1 | 1.3µM* | x | x | 35%[10 µM] | -2% | 19%[9.22 µM]
O=S(=O)(O)CC(S)CS (configuration not stated) | x | x | x | -24% | x | -10%
Cc1cc(O)ccc1NC(=O)CCN1C(=O)c2ccc([N+](=O)[O-])cc2C1=O | 11µM* | x | -14% | x | 5% | 8%
CCN1C=C(C(=O)OC)C(c2cccc(OC)c2OC)C(C(=O)OC)=C1 | u | x | x | -15% | 14% | 2%
CCOC(=O)C(=NCCCN(C)C)NNc1ccc(Br)cc1 | u | x | -5% | 24%[10 µM] | -1% | -2%
CCn1c(SCC(=O)NCc2ccccc2)nc2nc3c(cc2c1=O)CCCC3 | -16% | x | x | -10%[10 µM] | 5% | 6%
COc1nccnc1NS(=O)(=O)c1ccc(NC(=S)NC(=O)c2ccc(F)cc2)cc1 | 14µM* | x | -11% | 22%[10 µM] | -2% | 6%
Cc1cccc(-c2nc(=S)c3c(n2Cc2ccco2)CCCC3)c1 | u | -13 | -15% | 4% | u | u
CC(C)C[C@H](NC(=O)N1CCCCCC1)C(=O)O | x | x | x | 8%[10 µM] | x | -11%[9.22 µM]
O=C(O)CSc1cc(C(=O)c2ccccc2O)cn2c(=O)c3c(-c4ccccc4)csc3nc12 | 3.5µM* | x | x | -74% | 1% | 10%
Cc1ccc(NC(=O)COc2ccc3oc4c(c3c2)CCCC4)cc1C | x | 4 | x | x | x | x
O=C(O)CCCCCC[C@@H]1C(=O)NC(=O)N1CC[C@@H](O)C1CCCCC1 | x | x | x | -3%[1.9 µM] | x | x
COCCn1c(=O)cnc2cnc(OCc3ccccc3)nc21 | -3% | x | -10% | 19% | 3% | x
COC(=O)c1sc(N2C(=O)c3oc4ccc(C)cc4c(=O)c3C2c2ccc(O)c(OC)c2)nc1C (configuration not stated) | x | -5 | x | x | x | x
O=C(O)Cn1cc(C(=S)N2CCCCC2)c2ccccc21 | 10µM* | x | x | x | 4% | 7%
COc1ccc(-c2cc([C@H](O)[C@@H]3CCCCN3)c3ccccc3n2)cc1 | x | x | x | -12%[10 µM] | x | x
Cc1nc(NC(=O)CSc2ccccc2N)sc1C | 22µM* | 4 | -19% | -29%[10 µM] | 20%[38.3 µM] | -29%
CCc1cc2ccc(C)cc2nc1SCC(=O)NNC(=O)c1ccco1 | 4µM* | x | 0% | 29%[10 µM] | 4% | -13%
O=c1c(-c2ccccc2)coc2cc(O)cc(O)c12 | 11µM* | x | 6.3µM* | -40% | 15% | x
Cc1cc(C)nc(/N=c2/ssnc2Cl)c1 | 4µM* | 16 | 13µM* | -9%[10 µM] | 13%[38.3 µM] | u
COc1ccc(C(=O)NCC(=O)OCC(=O)NCCC2=CCCCC2)cc1 | 16µM* | x | x | -9% | -4% | 21%
CCCCCCCCCCC/C=C\C(C)(C)/C=C\CCCC(=O)O | -12% | 1 | -4% | -22% | 4% | x
Cc1ccc(S(=O)(=O)N(C)C)cc1NC(=O)CSc1ncc(C(F)(F)F)cc1Cl | -1% | x | -9% | -36%[0.074 µM] | 1% | -18%
COc1ccc(CN2CCc3cc(OC)c(OC)cc3C2)cc1O | -11% | x | x | 19%[10 µM] | 6% | -4%[9.22 µM]
C=CC[C@](C)(O)c1ccccc1 | 1% | x | -2% | 3% | 9% | x
O=C(/C=C/c1ccccc1)NCCSCc1ccccc1 | 1µM* | x | 3.2µM* | x | 10% | 4%
CCOC(=O)c1ccc(N=C2C(=S)N(c3ccc(C(=O)OCC)cc3)C(=N)N2/N=C/c2ccccc2)cc1 | 2µM* | 10 | 22µM* | 8%[10 µM] | 25% | 19%
Cc1cccc(C(=O)NNC(=O)c2ccc(Br)cc2)c1 | 9% | x | x | -7%[10 µM] | -8% | -22%[9.22 µM]
